# BLM inh-1 = blocks DNA unwinding by human BLM helicase; recombinant BLM DNA unwinding, fluorescence dequenching; 0.2% of 350,000 active; AID 2528; P54132; Potency, µM (series often up to 56.1 µM), actives largely listed as inhibitors; also: nearly all actives have a fitted effect of over 35% in size
# APE1 inh = APE1 (human) endonuclease inhibition; Potency, µM (top dose mostly 65.8 µM), most hits filed as inhibitors; P27695; AID 2517; recombinant APE1, TAMRA/BHQ-2 abasic DNA cleavage fluorescence; 0.35% of 350,000 active; also: nearly all actives have a fitted effect of over 55% in size
#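 Step 1: APE1 (0.75 nM) with compound, 15 min RT. Step 2: add 50 nM fluorophore/quencher THF duplex. Step 3: three fluorescence reads 60 s apart (525/598 nm); read 3 minus read 1 = reaction progress.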
# KAT2A inh = blocks human GCN5L2 histone acetyltransferase; 0.21% of 390,000 active; GCN5L2 HAT assay, ThioGlo1 CoA-SH fluorescence; Potency, µM (doses to about 58.9 µM), hits mostly inhibitors; AID 504327; Q92830
#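 GCN5L2 (20 nM) in 50mM HEPES pH 7.5, 0.1mM EDTA, 0.01% Tween-20 preincubated 15 min with compounds at room temperature. Reaction started with H3(1-25) 75uM, acetyl-CoA 70uM, ThioGlo1 50uM; CoA-thiol fluorescence (Ex340/Em540) read at 0 and 20 min.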
# TDP1 block = TDP1 (human) enzyme inhibition | 0.28% of 350,000 active | recombinant TDP1, AlphaScreen DNA substrate cleavage | Q9NUW8 | Potency, µM (titrated, usually from 130 µM), actives largely listed as inhibitors; also: nearly all actives have a fitted effect of over 40% in size
# Target sequence (Q9NUW8 whole entry, looked up): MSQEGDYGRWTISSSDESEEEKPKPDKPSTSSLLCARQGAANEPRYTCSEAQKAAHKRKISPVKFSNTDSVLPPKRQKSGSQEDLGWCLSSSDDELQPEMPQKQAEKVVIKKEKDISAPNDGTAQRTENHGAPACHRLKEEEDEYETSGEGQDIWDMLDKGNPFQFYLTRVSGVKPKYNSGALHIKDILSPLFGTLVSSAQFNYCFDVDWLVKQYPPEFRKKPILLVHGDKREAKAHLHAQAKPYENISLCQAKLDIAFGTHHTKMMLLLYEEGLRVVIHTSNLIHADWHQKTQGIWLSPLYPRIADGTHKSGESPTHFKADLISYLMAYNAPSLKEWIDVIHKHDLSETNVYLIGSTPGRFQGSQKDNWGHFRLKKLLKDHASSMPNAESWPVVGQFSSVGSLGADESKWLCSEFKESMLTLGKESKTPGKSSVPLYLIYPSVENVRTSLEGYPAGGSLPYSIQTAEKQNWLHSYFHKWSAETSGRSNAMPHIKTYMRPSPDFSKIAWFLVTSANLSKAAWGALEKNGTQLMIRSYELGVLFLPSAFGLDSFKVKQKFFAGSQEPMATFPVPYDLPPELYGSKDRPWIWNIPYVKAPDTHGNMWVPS
#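 AlphaScreen read-out: signal falls as enzyme removes the 3' tyrosine-FITC from a 5'-biotinylated DNA oligo (15 nM, 5 min, RT). Enzyme was E. coli-made recombinant Tdp1 at 1 nM, exposed to compound for 15 min beforehand; beads 10 ug/ml, 10 min.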
# RECQ1 inh-1 = RECQ1 (human) helicase inhibition; Potency, µM (top dose mostly 57.3 µM), usual class: inhibitors; 0.54% of 240,000 active; AID 2549; RECQ1 DNA unwinding, red fluorescence kinetic read; also: nearly all actives have a fitted effect of over 30% in size
#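 RECQ1T1 50 nM; forked duplex (20 bp + 30-nt ss tails) 200 nM, ATP 2 mM final; pH 8.0, 2 mM MgCl2, 2.5 ug/ml poly(dI-dC); 15 min compound preincubation; discontinuous kinetic read over 2 h at RT.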
# BLM inh-2 = BLM (human) helicase inhibition, confirmation; BLM DNA unwinding, fluorescence quenching, biochemical; 40% of 220 active; shares compounds with BLM inh-1; Potency, µM, most hits filed as inhibitors;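 also: strand separation dequenches TAMRA so unwinding raises red fluorescence; series mostly up to about 69 µM; nearly all actives have a fitted effect of over 45% in size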
# RECQ1 conf = confirmation of human RECQ1 helicase inhibitors. Potency, µM (titrated, usually from 229 µM), most hits filed as inhibitors. AID 2708. RECQ1 helicase DNA unwinding, fluorescence. shares compounds with RECQ1 inh-1. 28% of 610 active; also: nearly all actives have a fitted effect of over 45% in size
# RECQ1 inh-2 = blocks human RECQ1 DNA unwinding | Potency, µM (highest dose often 119 µM), most hits filed as inhibitors | 15% of 1,100 active | recombinant RECQ1 DNA unwinding, red fluorescence | shares compounds with RECQ1 inh-1; also: nearly all actives have a fitted effect of over 50% in size
# Numbers stand for hits; n = inactive; u = inconclusive; x = no result shown; [ ] = another dose, or the depositor's remark. Compounds with a hit are over-represented: about 0.87% of the library has one in this group of screens. Calls follow the shape of the dose curve; as a rule, active = well fitted curve in the direction sought with a large enough effect; inconclusive = small, poorly fitted or top-dose-only effect, or another doubt; inactive = no such curve, though single readings can be large; an effect the other way counts as inactive or inconclusive.
SMILES,BLM inh-1,APE1 inh,KAT2A inh,TDP1 block,RECQ1 inh-1,BLM inh-2,others
Cc1ccc(-c2nc3c(c(SCC(=O)Nc4cccc(C(=O)O)c4)n2)Cc2cccc(C)c2O3)cc1,4.47µM,1.89µM,u,x,x,13.6µM,RECQ1 conf=6.46µM
COc1ccccc1CNC(=O)COC(=O)c1cc(-c2ccco2)nc2ccccc12,11.2µM,11.2µM,n,x,u,18.2µM,RECQ1 inh-2=u
CCOC(=O)C1CCCN(S(=O)(=O)c2cc(-c3onc(C)c3C)ccc2OC)C1 (configuration not stated),n,x,n,n,x,x,
O=c1oc(-c2ccccc2)nc2sc3c(c12)CCC3,14.1µM,n,u,x,n,u,
CC(C)(C)n1ncc2c(=O)n(Cc3ccc(SC(=O)O)cc3Cl)cnc21,x,n,x,x,x,x,
Fc1ccc(-c2nn(-c3ccc(Cl)cc3)c3c2cnc2ccc(F)cc23)cc1,n,x,n,n,x,x,
O=c1c(-c2cc(F)cc(F)c2)nc2cnc(N3CCNCC3)nc2n1Cc1ccc(F)cc1,35.5µM,u,n,x,u,u,RECQ1 inh-2=u
CC(C)(Cc1c[nH]c2ccccc12)NCC(O)COc1ccccc1C#N (configuration not stated),n,n,u,n,n,x,
CCCCCN1C(C(=O)c2ccccc2)=C(NC(=O)c2ccc(C)cc2)c2ccccc2S1(=O)=O,n,x,n,n,x,x,
O=C1CC(=O)CC(c2ccccc2Cl)C1,n,n,n,n,u,x,RECQ1 inh-2=n
O=C(CSc1nnc2scc(-c3ccccc3)n12)Nc1nsc(-c2ccccc2)n1,20µM,n,n,n,n,36.3µM,
COc1ccc(Cc2nc3ccccc3n2CC(=O)N/N=C/c2ccc(C)cc2O)cc1OC,10µM,n,n,n,n,u,
N=C(N)S/C=C\C(=O)O,n,u,u,n,n,x,
CCOc1ccc2nc3cc(NCc4ccc(OC)cc4)ccc3c(N)c2c1,14.1µM,n,n,x,x,7.25µM,
O=C(CSc1nc(-c2ccccc2)nc2c1Cc1ccccc1O2)Nc1ccc(C(=O)O)cc1,10µM,n,28.2µM,4.47µM,8.91µM,12.9µM,RECQ1 conf=n
CCCCn1c(=O)[nH]c2nc3cc(N)ccc3nc2c1=O,5.62µM,n,n,n,n,u,
CC(C)=CCC/C(C)=C/CO/N=C1/[C@H]2O[C@@H]2[C@@H](O)[C@H]2[C@H]1CCn1c(=O)n(C)c(=O)n12,n[12.4 µM],n[12.4 µM],x,n[21 µM],n[11.5 µM],x,
Cc1ccc2nc(/C(C#N)=C/c3ccc(-c4cccc([N+](=O)[O-])c4)o3)[nH]c2c1,22.4µM,n,n,n,n,12.9µM,
O=S(=O)(Nc1nc2ccccc2nc1Nc1ccc(N2CCOCC2)cc1)c1cc(Cl)ccc1Cl,n,n,n,n,u,x,RECQ1 inh-2=n
CCSc1ccc(-c2ccco2)nn1,10µM,n,n,n,n,u,
O=C1c2ccccc2C(=O)N1c1cccc2cnccc12,x,x,x,n,x,x,
COC(=O)c1ccc(CSc2nc3scc(-c4cccs4)c3c(=O)[nH]2)o1,25.1µM,n,n,n,n,u,
O=C(NC1(O)C(=O)c2ccccc2C1=O)c1ccccc1,u,u,n,n,n,x,
O=C(N[C@H]1C/C=C\C[C@@H](CC(=O)N(CCO)Cc2ccccc2)C(=O)N2CCC[C@H]2COC1=O)OCC1c2ccccc2-c2ccccc21,x,n,n,n,x,x,
CCOC(=O)c1c(C)[nH]c(C)c1S(=O)(=O)N1CCC(C(=O)N2CCN(c3ccccc3)CC2)CC1,n,x,n,n,x,x,
CC1CCCN(C(=S)SCC(=O)c2cc(Br)cc(Br)c2O)C1 (configuration not stated),n,n,n,n,u,x,RECQ1 inh-2=n
O=C1C=C(NCCN2CCOCC2)C(=O)c2cnccc21,25.1µM,n,n,n,n,u,
